Among all 340,000 compounds or so, about 1,000 (0.29%) were called active. The list is a sample of the results. Measured potencies and affinities stand elsewhere. Values without a mark were called inactive. Rule as the data show it: inconclusive = inhibition above about 27% without an active follow-up result; inactive = below that.
Assay: NS1A inhibition, H1N1 influenza, cell based functional assay (AID 504329)
Conditions: percent inhibition, at 12.5 µM, stronger effect = higher value

Structure (SMILES)	inhibition
Cc1cccc(C)c1NC(=S)N(CCN(C)C)C(C)c1ccccn1 (stereo unspecified)	10.7%
Cc1ccc(C)c(NC(=S)N(CCN(C)C)C(C)c2ccccn2)c1 (stereo unspecified)	4.89%
Cc1cc(=O)[nH]c(SCC(=O)Nc2ccc(C)c(S(=O)(=O)N3CCCCC3)c2)n1	14%
O=C(CNC(=O)c1ccco1)Nc1ccc2c(c1)OCCO2	5.25%
COc1ccc(/C=C/C(=O)NC(=S)NNC(=O)c2c(-c3ccccc3)noc2C)cc1	-5.37%
Cc1[nH]c(=S)[nH]c(=O)c1CCOc1ccccc1	21.1%
O=S(=O)(c1ccc(NC(=S)N/N=C/c2ccc(O)c(O)c2)cc1)N1CCOCC1	7.64%
O=S(=O)(c1ccc(NC(=S)Nc2ccccc2)cc1)N1CCOCC1	1.71%
NNC(=S)Nc1ccc(S(=O)(=O)N2CCOCC2)cc1	-2.99%
O=C(N/N=C/c1cc(Cl)cc([N+](=O)[O-])c1O)c1cccc(S(=O)(=O)N2CCOCC2)c1	13%
Cc1sc2ncnc(OCC(=O)NC(C)C(C)C)c2c1C (stereo unspecified)	11.9%
N/C(=N\[N+](=O)[O-])N1CCN(C(=O)OC2CCCC2)CC1	0.06%
CCN(CC(=O)Nc1c(F)cccc1F)C(=O)CCNC(=O)c1ccc([N+](=O)[O-])cc1	-2.66%
O=C(O)c1cccc(-c2ccccc2)c1O	-26.6%
Cc1ccc2oc(-c3ccccc3C(=O)O)cc(=O)c2c1	1.72%
CN1CCN(C(=O)Nc2ccc([N+](=O)[O-])cc2)CC1	15.5%
O=C(CN1C(=O)c2ccccc2C1=O)OCC(=O)c1ccccc1	-5.68%
COc1ccc(C(=O)COC(=O)C2CC3CCCC(C2)C3=O)cc1Br (stereo unspecified)	-3.01%
O=C(Cn1[nH]c(=O)c2ccccc2c1=O)OCC(=O)c1ccc(Br)cc1	5.91%
O=C1CN(CC(=O)N2CCCCC2)c2ccccc2O1	16%
O=C(CN1C(=O)C2C3C=CC(C3)C2C1=O)OCC(=O)c1ccc(Br)cc1 (stereo unspecified)	4.57%
CCC1Oc2ccccc2N(CC(=O)NCc2ccco2)C1=O (stereo unspecified)	-8.15%
O=C(CN1CCOc2ccccc21)NCc1ccco1	-0.84%
COc1ccc(C(=O)COC(=O)Cn2nnc3ccccc32)cc1Br	18.7%
Cc1c(C)c2ccc(OCC(=O)N3CCN(c4ccccc4)CC3)cc2oc1=O	4.8%
COc1cc(C2NC(=O)NC(c3ccccc3)=C2C(C)=O)cc(Cl)c1OCC(=O)O (stereo unspecified)	-2.44%

— PubChem BioAssay AID504329 (Southern Research Specialized Biocontainment Screening …, 2011)
